Screening results from PubChem BioAssay.
A selection: hits, their analogues and other compounds. The true share with any hit is near 1.2%.
RAD52 anneal inh: RAD52 (human) annealing inhibition; P43351; recombinant RAD52 DNA annealing, FRET fluorescence; inhibition, % at 18.7 µM; actives 0.46% (n = 360,000); AID 651710;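 active = every replicate showing at least 50% inhibition; inconclusive = mean inhibition at least 50% but not in every replicate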
Target sequence (P43351 whole entry, looked up): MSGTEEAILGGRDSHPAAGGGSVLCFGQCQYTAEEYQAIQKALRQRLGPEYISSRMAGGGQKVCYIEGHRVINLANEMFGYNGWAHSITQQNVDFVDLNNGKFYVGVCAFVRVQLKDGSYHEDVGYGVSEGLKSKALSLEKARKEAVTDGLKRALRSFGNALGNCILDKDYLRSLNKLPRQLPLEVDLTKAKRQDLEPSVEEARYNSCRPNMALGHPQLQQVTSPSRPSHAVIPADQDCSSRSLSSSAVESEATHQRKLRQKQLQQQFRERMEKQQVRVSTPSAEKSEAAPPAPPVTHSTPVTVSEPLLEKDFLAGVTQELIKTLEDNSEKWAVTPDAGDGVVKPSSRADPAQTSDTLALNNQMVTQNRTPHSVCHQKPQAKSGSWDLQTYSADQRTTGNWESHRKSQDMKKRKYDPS
RAD54 branch: blocks human RAD54 Holliday junction branch migration. FAM/BHQ fluorescence. inhibition, % at 10.4 µM. actives 0.14% (n = 360,000);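 active = mean normalized replicate activity at least 40 and at least half of replicates scoring 40 or more; inconclusive = only one of the two criteria met; inactive = mean below 40 and under half of replicates reaching 40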;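 also: inhibitors cause a drop in the FAM fluorescence signal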
Glyco luc inh: blocks N-linked glycosylation in D54 reporter cells; D54 ERlucT glycosylation luciferase reporter, 24 h; percent of 100 nM tunicamycin response; reporter increase, % at 12.5 µM; actives 0.23% (n = 360,000);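 active = mean luciferase reporter signal, scaled so untreated is 0 and the glycosylation-blocking control 100, at or above a set limit in every replicate; inconclusive = mean reaches the limit but not every replicate does; inactive = mean below the limit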;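 also: luciferase carries N-glycosylation sites so blocking glycosylation raises the light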
CASP6 VEID inh: blocks human caspase-6 cleavage activity; inhibition, % at 12.5 µM; P55212; purified caspase-6, Z-VEID-R110 cleavage fluorescence; actives 0.53% (n = 350,000); AID 686996;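 active = mean inhibition across replicates at least about 35%, with every replicate also reaching that limit, limit read from the data; inconclusive = only one of the two criteria met; inactive = neither criterion met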
NSD2 inh: inhibitors of human histone methyltransferase NSD2; O96028; NSD2 peptide methylation, AlphaScreen, 120 min; inhibition, % at 12.5 µM; actives 0.54% (n = 310,000); in the data active = inhibition above about 50%
Large screens that a line does not name were inactive.

O=C(CSc1nc2cc(Cl)ccc2s1)N1CCN(C(=O)c2ccco2)CC1	none (no result: RAD52 anneal inh, RAD54 branch, CASP6 VEID inh)
O=C(COC(=O)Cc1cccc(C(F)(F)F)c1)NCc1ccco1	CASP6 VEID inh 58.2
N#CC1(NC(=O)CSc2nnc(COc3ccccc3F)n2N)CCCCC1	CASP6 VEID inh 72 (no result: RAD54 branch)
CCc1ccc([C@@H]2CC=C(C(=O)O)[C@H](c3ccccc3)N2S(=O)(=O)c2ccc(C)cc2)cc1	none (no result: NSD2 inh)
CCNC(=O)Nc1ccc2c(c1)C(=O)N(C)[C@H]1CC[C@@H](CC(=O)NCCN3CCCC3)O[C@H]1CO2	none (no result: RAD52 anneal inh, Glyco luc inh, CASP6 VEID inh, NSD2 inh)
CCOC(=O)COc1ccc(Br)cc1/C=C/c1[nH]c(=O)[nH]c(=O)c1[N+](=O)[O-]	CASP6 VEID inh 40.1
COc1ccc(C(=O)/C=C/c2ccc(OC(=O)c3cc(OC)c(OC)c(OC)c3)cc2)cc1	Glyco luc inh 42.3
Cc1cc(OC(F)F)ccc1NC(=S)NCCc1ccccc1	none
COCCNC(=O)C[C@H]1C=C[C@@H](NC(=O)NC2CCCCC2)[C@H](CO)O1	none (no result: Glyco luc inh, NSD2 inh)
CCCNC(=O)N1CC2(CN(C(=O)CC)C2)c2c(n(C)c3cc(OC)ccc23)[C@@H]1CO	none (no result: RAD54 branch, Glyco luc inh, NSD2 inh)
C[C@@H]1CN([C@@H](C)CO)C(=O)Cc2cc(NC(=O)Nc3ccc(C(F)(F)F)cc3)ccc2O[C@@H]1CN(C)S(=O)(=O)c1cccs1	none (no result: Glyco luc inh, NSD2 inh)
CCC(=O)c1ccc(OCC(=O)OCC(=O)c2cc(C)n(C)c2C)cc1	CASP6 VEID inh 36
CC(C(=O)N(C)C1CCS(=O)(=O)C1)N1C(=O)/C(=C/c2ccc(F)cc2)SC1=S (stereo not given)	none (no result: RAD54 branch)
Cc1ccc(-n2nc(C)c(NC(=O)CCl)c2C)cc1	Glyco luc inh 55 (no result: RAD52 anneal inh, CASP6 VEID inh)
CN(C)CCCN1c2ccc(O)cc2Sc2ccc(Cl)cc21	none
COc1ccccc1NC(=O)COC(=O)CCC1CCCC1	none
C[C@@H]1CN([C@@H](C)CO)C(=O)c2cccc(NC(=O)c3cnccn3)c2O[C@@H]1CN(C)C(=O)Nc1ccc(C(F)(F)F)cc1	none (no result: Glyco luc inh, NSD2 inh)
COC(=O)c1ccc(/C=C/C(=O)c2ccc(OC)c(OC)c2)cc1	Glyco luc inh 62.4 (no result: RAD52 anneal inh, CASP6 VEID inh)
Cc1nnc(N2C(=O)c3oc4ccccc4c(=O)c3C2c2ccco2)s1 (stereo not given)	CASP6 VEID inh 37.9 (no result: NSD2 inh)
COc1ccc(NC(=O)N[C@@H]2CC[C@H](CC(=O)NC3CCC3)O[C@@H]2CO)cc1	none (no result: Glyco luc inh, NSD2 inh)
COc1ccccc1NC(=O)C(=N\O)/C(C)=N/O	CASP6 VEID inh 39 (no result: RAD54 branch)
CCOc1ccc(-n2c(SCC(=O)N3CCCC3)nc3ccccc3c2=O)cc1	none (no result: RAD52 anneal inh, RAD54 branch, Glyco luc inh, CASP6 VEID inh)
COc1ccc(CNC(=O)C2CCN(S(=O)(=O)c3ccc4nc5c(c(C(=O)O)c4c3)CCCC5)CC2)cc1	CASP6 VEID inh 54.0
COC(=O)c1cccc(NC(=O)c2ccc(OC)c(Cl)c2)c1	none
Cc1ccccc1-c1ccc([C@@H]2[C@@H](CO)N3CCCCN(C(=O)Nc4cccc(F)c4)C[C@@H]23)cc1	none (no result: Glyco luc inh, NSD2 inh)
O=[N+]([O-])c1cc(/C=N/Nc2nc3ccccc3[nH]2)c(O)cc1O	CASP6 VEID inh 60.9 (no result: RAD54 branch, Glyco luc inh)
C[n+]1cccc2ccc3c(c21)OC(N)=C(C#N)C3c1ccccc1 (stereo not given)	CASP6 VEID inh 37.5
O=C(CCS(=O)(=O)c1ccc(Br)cc1)NCc1ccc(F)cc1	CASP6 VEID inh 69.6
CC=Cc1ccc2n(c1=O)C[C@H]1[C@H](CO)[C@@H](C(=O)NCCC)N(CC3CCCC3)[C@@H]21 (mixture of isomers)	RAD52 anneal inh 99 (no result: Glyco luc inh, NSD2 inh)
CC(CN1CCCCC1)C(=O)NNC(=O)C12CC3CC(CC(C3)C1)C2 (stereo not given)	CASP6 VEID inh 43
CN(C)S(=O)(=O)c1cccc(NC(=S)N/N=C/c2ccc(O)c(O)c2O)c1	CASP6 VEID inh 37.9
O=C1Cc2ccccc2C(=O)N1c1cccc(Cl)c1	CASP6 VEID inh 35.2
O=C(O)C1C=Cc2ccccc2N1C(=O)c1ccccc1 (stereo not given) (tested in a mixture with another compound)	CASP6 VEID inh 39 (no result: RAD54 branch)
CCCCNC(=O)c1cc2c(-c3ccc(Cl)cc3)nn(C)c2s1	none (no result: NSD2 inh)
O=C(O)CCCN1C(=O)/C(=C\c2ccco2)SC1=S	NSD2 inh 101 (no result: RAD54 branch)
CCC(=O)N1CC2(C1)[C@@H](c1ccccc1)[C@@H](CO)N2C(=O)c1cccnc1	none (no result: RAD54 branch, Glyco luc inh, NSD2 inh)
O=C(NCC(c1ccco1)N1CCc2ccccc21)c1ccccc1 (stereo not given)	CASP6 VEID inh 52
COc1cccc(-c2ccc(C3[C@@H]4CN(S(=O)(=O)c5ccccc5)C[C@H]3N4)cc2)c1 (stereo not given in full)	none (no result: RAD54 branch, Glyco luc inh, NSD2 inh)
CC(C)NC(=O)N(C)C[C@H]1Oc2cc(C#CC3CC3)ccc2S(=O)(=O)N([C@@H](C)CO)C[C@H]1C	none (no result: Glyco luc inh, NSD2 inh)
